Screening results: PubChem BioAssay, several laboratories
Peg3 prom inh – inhibitors of Peg3 promoter | HeLa PEG-Prom luciferase reporter, luminescence, overnight | inhibition, % at 20 µM | actives 1.7% (n = 360,000);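 active = inhibition of at least 50% at 20 µM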
HIF-2a block – inhibitors of HIF-2a; actives 0.72% (n = 360,000); 786-0 RCC cells HIF-2a reporter, luciferase luminescence, overnight; inhibition, % at 18.8 µM; AID 624352;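 active = inhibition of the luminescence signal of 40% or more relative to plate controls, in a single-dose primary screen at 18.75 µM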
EBV LMP1 NFkB – reduces LMP1-driven NF-kappaB luciferase signal; LMP1-induced NF-kappaB luciferase reporter cells, luminescence; inhibition, % at 12.5 µM; actives 0.69% (n = 350,000); in the data active = inhibition above about 41%; inconclusive = no clear call, values can overlap the other calls
TRPM1 prom inh – reduces MITF-dependent TRPM1 promoter luciferase signal | SK-MEL-5 TRPM1 promoter luciferase, 24 h | inhibition, % at 12.5 µM | actives 0.83% (n = 330,000);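 active = mean inhibition across replicates of 60% or more, whatever share of single replicates reaches that level; inconclusive = some that reach 60%, reason not given; inactive = mean inhibition across replicates below 60%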
Shn3 3UTR inh – Schnurri-3 reporter inhibition in Clone20 osteoblasts | Clone20 osteoblast Shn3 3'UTR firefly luciferase, 24 h | inhibition, % at 12.5 µM | actives 0.52% (n = 360,000) | AID 588674;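 active = mean inhibition of at least 75% with every replicate also reaching 75%; inconclusive = mean inhibition at least 75% but some replicate below; inactive = mean inhibition below 75%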
PAX8 inh HTS – inhibitors of PAX8 transcriptional activity in RMG-I cells; RMG-I TPO-luciferase reporter, SteadyGlo, 24 h; inhibition, % at 12.6 µM; actives 1.2% (n = 360,000); AID 652154;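 active = mean replicate inhibition at least 60% with every replicate also reaching 60%; inconclusive = only one of the two criteria is met; inactive = mean below 60% and not all replicates reaching 60%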;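 note: luciferase light reporting Pax8 driven TPO promoter activity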
Numbers stand for hits; - = inactive; ? = inconclusive; . = no result shown. Most compounds without a hit are left out; they make up all but 2.8% or so of the library.

SMILES	Peg3 prom inh	HIF-2a block	EBV LMP1 NFkB	TRPM1 prom inh	Shn3 3UTR inh	PAX8 inh HTS
CN1c2ccc(-c3ccccc3)cc2[C@@H]2[C@@H](CCN2C(=O)CN2CCOCC2)[C@@H]1CO	.	.	.	.	.	-
COC(=O)[C@@]12C[C@@H](CC(=O)N3CCN(C(=O)c4ccco4)CC3)C(=O)N(Cc3ccccc3)C1=CCC(C)(C)C2	.	-	.	.	.	88
O=C1c2[nH]nc(-c3ccccc3O)c2C(c2cccc(Cl)c2)N1Cc1ccco1 (centres undefined)	60	-	-	-	-	-
C=CCN1C(=O)[C@@]2(O[C@@H](CCn3cc(CCO)nn3)[C@H]([Si](C)(C)c3ccc(OC)cc3)[C@H]2C)c2cc(N3CCOC3=O)ccc21	.	.	.	.	.	-
CC(=O)Nc1cccc(-c2ccnc3c2CC(C)(C(=O)Nc2ccccc2)O3)c1 (centres undefined)	-	-	.	.	-	-
COc1ccc2[nH]c(=O)c(CN(CC3CCCO3)C(=O)Nc3ccc(F)cc3)cc2c1 (centres undefined)	77	-	-	-	-	.
COc1ccccc1-c1ccc2c(c1)[C@H]1[C@H](CCN1S(=O)(=O)c1ccccc1F)[C@H](CO)N2	.	.	.	.	.	81
Cc1ccc2c(c1)COc1c3ccc(C(=O)NCC4CC4)cc3nn1-2	-	-	-	-	-	-
Cc1[nH]c2ccccc2c1C(=O)CSc1nc2ncc(Cl)cc2[nH]1	114.6	-	-	-	-	-
O=C(NC1CCC1)[C@@H]1[C@@H](CO)[C@@H]2Cn3c(ccc(C4=CCCCC4)c3=O)[C@H]1N2CC1CC1	.	.	.	.	.	-
COc1ccc(CC(N)c2csc(Nc3nncc4ccccc34)n2)cc1 (centres undefined)	121	-	.	.	-	-
COc1ccccc1/C=C1\SC(=S)N(CCC(=O)NCCc2ccc(O)cc2)C1=O	-	-	-	-	-	-
N#C/C(=C(/O)c1ccc([N+](=O)[O-])o1)c1nc2ccccc2[nH]1	77	-	-	87	-	-
CCOc1ccc(CN(C)CC(O)COC(c2ccc(OC)cc2)c2ccc(OC)cc2)cc1 (centres undefined)	50	-	-	-	-	-
COc1cc([C@H]2c3[nH]c4ccccc4c3C[C@H]3C(=O)N4[C@@H](c5cc(OC)c(OC)c(OC)c5)c5[nH]c6ccccc6c5C[C@H]4C(=O)N23)cc(OC)c1OC	-	52	-	.	-	.
CC1SCC(=O)N(CC(=O)Nc2ccc3c(c2)OCCO3)C1=O (centres undefined)	-	-	-	-	-	-
NC(=S)N=Nc1c(O)[nH]c2ccccc12	-	-	-	-	-	-
CS(=O)(=O)c1nc([N+](=O)[O-])nn1CCCc1ccccc1	60	-	-	-	-	.
C[C@@H]1CN([C@@H](C)CO)C(=O)c2cc(NC(=O)Nc3ccccc3)ccc2O[C@H]1CN(C)S(=O)(=O)c1cccs1	.	.	.	.	.	-
COc1ccc(-c2csc3ncnc(NCCN4CCOCC4)c23)cc1	-	-	46	-	-	.
O=C(NCCCN1CCOCC1)c1ccc2c(c1)N(Cc1ccccc1)C(=O)c1ccccc1S2	-	-	-	-	-	-
O=C(CCN1CCCCC1)NCC[C@H]1CC[C@@H](NC(=O)C2CCC2)[C@H](CO)O1	.	.	.	.	.	-
COC(=O)c1cc2n(n1)CCN(Cc1ccccc1Cl)C2=O	-	-	70	-	-	.
Cc1nn(C2CCS(=O)(=O)C2)c2nc(C3CC3)cc(C(=O)Nc3cccc(C#N)c3)c12 (centres undefined)	-	-	-	-	-	75
CCCN1C[C@H](C)[C@H](OC)CN(C)C(=O)c2cc(NC(=O)c3ccccc3F)ccc2OC[C@@H]1C	.	.	.	.	.	-
SMILES	Peg3 prom inh	HIF-2a block	EBV LMP1 NFkB	TRPM1 prom inh	Shn3 3UTR inh	PAX8 inh HTS
Cc1noc(C)c1NC(=O)Nc1ccc2c(c1)CC(=O)N([C@@H](C)CO)C[C@H](C)[C@H](CN(C)C(=O)NC1CCCCC1)O2	.	.	.	.	.	-
CCC[C@@H](CN[C@@H](CNC)[C@H](C)CC)NCC1CCC(C(C)(C)C)CC1 (some centres undefined)	102	-	-	100	-	93
O=C(COc1ccccc1)N/N=C/c1ccc([N+](=O)[O-])o1	-	-	-	68	-	-
C/C(=N\NC(=O)c1ccccc1NC(=O)c1ccc(Cl)cc1)c1ccncc1	64	-	54	-	-	-
CN(C)c1ccc(C(=O)c2ccccc2)cc1	-	-	-	-	-	.
NC(Cc1ccc(C(F)(F)F)cc1)c1csc(Nc2ccc(C(=O)c3ccccc3)cc2)n1 (centres undefined)	97	-	.	.	-	-
Cc1ccc(CNC(=O)c2cc(-c3ccccc3C)nn2CC2CC(c3cccnc3)=NO2)cc1 (centres undefined)	-	-	-	-	92	-
COc1ccc(NC(=O)N2CC(=O)N3[C@@H](CO)[C@@H](c4ccc(/C=C/c5ccccc5)cc4)[C@@H]3C2)cc1	.	.	.	.	.	89
O=C(Cc1ccccn1)N[C@H]1CC[C@@H](CCn2cc(-c3cccnc3)nn2)O[C@@H]1CO	.	.	.	.	.	-
COC(=O)C[C@@H]1CC[C@@H]2[C@H](COc3ccc(NC(=O)Nc4cccc(Cl)c4)cc3C(=O)N2C)O1	.	.	.	.	.	-
Oc1c(N=NC(=S)Nc2ccccc2F)c2ccccc2n1Cc1ccc(Cl)cc1	-	-	-	-	-	-
CN1C(=O)c2cc(NC(=O)c3cccc(F)c3)ccc2OC[C@H]2O[C@H](CC(=O)O)CC[C@@H]21	.	.	.	.	.	-
COCC(=O)N(C)C[C@H]1Oc2cc(C#CCC3CCCC3)ccc2S(=O)(=O)N([C@H](C)CO)C[C@H]1C	.	.	.	.	.	69
CCNC(=O)C[C@@H]1CC[C@H]2[C@H](COc3ccc(NC(=O)Nc4ccccc4C)cc3C(=O)N2C)O1	.	.	.	.	.	-
CSC(=S)NN=C(C)c1cccc(C)n1	-	-	-	74	93	76
O=C(Nc1nc(-c2cc3ccccc3o2)cs1)c1ccc(S(=O)(=O)N2CCCC2)cc1	-	-	-	-	-	-
CC(C)NC(=O)Nc1ccc2c(c1)C(=O)N([C@@H](C)CO)C[C@H](C)[C@H](CN(C)CC1CCCCC1)OCCCC[C@H](C)O2	.	.	.	.	.	-
CC(Sc1ncnc2c1cnn2-c1ccccc1)C(=O)NCC1CCCO1 (centres undefined)	-	-	-	-	-	-
COc1cc(NC(=O)Nc2nc(C(N)Cc3ccc(C(F)(F)F)cc3)cs2)cc(OC)c1OC (centres undefined)	92	-	.	.	-	-
Oc1[nH]c2ccccc2c1N=NC(=S)N1CCOCC1	53	-	-	92	.	.
O=C(C1CCC1)N1CCCCN2[C@H](C1)[C@H](c1ccc(-c3cccc(F)c3)cc1)[C@@H]2CO	.	.	.	.	.	-
COc1ccc(CC(N)c2csc(NC(=O)c3cc(C(C)(C)C)oc3C)n2)cc1 (centres undefined)	99	-	.	.	-	-
CCCNC(=O)N1[C@H](CO)[C@H](c2ccccc2-c2ccc(OC)cc2)[C@@H]1C#N	.	.	.	.	.	-
Cc1cc(Br)ccc1OCCn1ccnc1	-	-	-	-	-	72.6
CCOc1ccc(N(C(C)C(=O)N2CCCCCC2)S(C)(=O)=O)cc1 (centres undefined)	-	-	71	-	-	-
